# The list shows a part of the results. Calls of active or inactive are those of the source.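 The calls were made as follows: active = compounds that raise the fluorescence signal in this interference counterscreen, with EC50 at or below 10 µM; inactive = the rest.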
# Test: optical artefact potency, substrate without enzyme – biochemical, fluorescence intensity, triplicate, artefact control for kallikrein-7 zymogen activator project, dose response (AID 720493);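 also: intact quenched peptide substrate alone read at 355 nm excitation and 520 nm emission; signal is fluorescence gain from T0 to T4 after four hours at room temperature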
# Conditions: EDANS-DABCYL peptide fluorescence interference, no enzyme
row,SMILES,EC50
1,CN(C(=O)c1cc2c(=O)n3ccccc3nc2s1)C1CCCCC1,> 69.5 µM (inactive)
2,COC(=O)C1=NN(c2ccccc2)C2C(=O)N(c3ccccc3OC)C(=O)C12 (stereo not drawn),> 69.5 µM (inactive)
3,COc1cccc2sc3cc(NCC[C@@H]4CCCN4C)ccc3c(=O)c12,> 69.5 µM (inactive)
4,O=C(Oc1c(-c2ccco2)oc2ccccc2c1=O)c1cccnc1,21.2 µM (inactive)
5,O=C(OC1CCOC1=O)c1ccc(-c2nc3ccccc3s2)s1 (stereo not drawn),> 69.5 µM (inactive)
6,O=c1c(-c2ccccc2)coc2c(CN3CCOCC3)c(O)ccc12,> 69.5 µM (inactive)
7,Cc1cccc(C)c1NC(=O)C(c1ccccc1)N1CC(=O)Nc2ccccc21 (stereo not drawn),> 69.5 µM (inactive)
8,COc1c(N2CCN(C(=S)Nc3ccccc3F)C(C)C2)c(F)cc2c(=O)c(C(=O)O)cn(C3CC3)c12 (stereo not drawn),> 69.5 µM (inactive)
